Laboratory results as given in PubChem BioAssay (EPA / NIEHS).
Where “and” joins values, the source holds several entries; their conditions need not be identical. Equal values may be shown once. More than one record can exist for a structure, and the calls need not agree. Calls of active or inactive are those of the source. How the source made its calls: active means hit-call score of the fitted dose curve at least 0.9, where 1 is the maximum; inactive means score below 0.9.

Columns and labels:
[1] = read-out: Interleukin-6 (IL6), IL6 (gene 3569); test: BSK_CASM3C_IL6: BioMAP Diversity Plus: CASM3C Assay for Interleukin-6 (IL6) Biomarker Activity for (AID 2283040); settings: primary human coronary artery smooth muscle cells; actives raise or lower the signal
[2] = read-out: Tissue plasminogen activator (tPA), PLAT (gene 5327); test: BSK_BE3C_tPA: BioMAP Diversity Plus: BE3C Assay for Tissue plasminogen activator (tPA) Biomarker Activity (AID 2283041); settings: primary human bronchial epithelial cells; actives raise or lower the signal;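 on outcome: tPA level quantified by ELISA one day after compound addition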
How it was run: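 Primary human lung bronchial epithelial cultures receive test chemical; after 24 h, tPA is quantified by ELISA, and gain or loss of signal is fitted bidirectionally relative to DMSO baseline.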

[3] = read-out: Interleukin-8 (IL8), CXCL8 (gene 3576); test: BSK_CASM3C_IL8: BioMAP Diversity Plus: CASM3C Assay for Interleukin-8 (IL8) Biomarker Activity (AID 2283042); settings: primary human coronary artery smooth muscle cells; actives raise or lower the signal;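 further: IL-8 protein level quantified by ELISA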
[4] = read-out: Human Leukocyte Antigen - DR isotype (HLADR), HLA-DRA (gene 3122); test: BSK_CASM3C_HLADR: BioMAP Diversity Plus: CASM3C Assay for Human Leukocyte Antigen - DR isotype (HLADR) Biomarker Activity (AID 2283043); settings: primary human coronary artery smooth muscle cells; actives raise or lower the signal;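 further: cell-surface HLA-DR protein level quantified by ELISA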
[5] = read-out: Macrophage colony-stimulating factor (MCSF), CSF1 (gene 1435); test: BSK_CASM3C_MCSF: BioMAP Diversity Plus: CASM3C Assay for Macrophage colony-stimulating factor (MCSF) Biomarker Activity (AID 2283044); settings: primary human coronary artery smooth muscle cells; actives raise or lower the signal;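 further: M-CSF protein amount quantified by ELISA after 24 h exposure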
[6] = read-out: Low-density lipoprotein receptor (LDLR), LDLR (gene 3949); test: BSK_CASM3C_LDLR: BioMAP Diversity Plus: CASM3C Assay for Low-density lipoprotein receptor (LDLR) Biomarker Activity (AID 2283045); settings: primary human coronary artery smooth muscle cells; actives raise or lower the signal;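 further: LDLR protein level on the cell surface quantified by ELISA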
[7] = read-out: Monocyte Chemoattractant Protein-1 (MCP1), CCL2 (gene 6347); test: BSK_CASM3C_MCP1: BioMAP Diversity Plus: CASM3C Assay for Monocyte Chemoattractant Protein-1 (MCP1) Biomarker Activity (AID 2283046); settings: primary human coronary artery smooth muscle cells; actives raise or lower the signal;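 further: MCP-1 level quantified by ELISA 24 h after dosing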
[8] = BSK_CASM3C_Proliferation: Cell Proliferation Assessment in the BioMAP Diversity Plus: CASM3C Assay (AID 2283047); settings: primary human coronary artery smooth muscle cells;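 further: sulforhodamine B total protein stain as relative cell number at 560 nm; sub-confluent cells exposed 48 h before staining; fitted both ways against DMSO so gain or loss of cell number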
[9] = read-out: Monokine induced gamma interferon (MIG), CXCL9 (gene 4283); test: BSK_CASM3C_MIG: BioMAP Diversity Plus: CASM3C Assay for Monokine induced gamma interferon (MIG) Biomarker Activity (AID 2283048); settings: primary human coronary artery smooth muscle cells; actives raise or lower the signal;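 further: MIG protein level measured by ELISA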
[10] = read-out: serum amyloid A (SAA), SAA1 (gene 6288); test: BSK_CASM3C_SAA: BioMAP Diversity Plus: CASM3C Assay for serum amyloid A (SAA) Biomarker Activity (AID 2283049); settings: primary human coronary artery smooth muscle cells; actives raise or lower the signal;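 further: SAA protein level quantified by ELISA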

Structure (SMILES)	outcome [1]	outcome [2]	outcome [3]	outcome [4]	outcome [5]	outcome [6]	outcome [7]	outcome [8]	outcome [9]	outcome [10]	AC50 [1]	AC50 [4]	AC50 [5]	AC50 [7]	AC50 [8]	AC50 [9]	AC50 [10]	AC50 [6]	AC50 [2]	AC50 [3]
Nc1ccc2ccccc2c1	inactive	inactive	inactive	inactive	inactive	inactive	inactive	inactive	inactive	inactive										
CCCCOCCOP(=O)(OCCOCCCC)OCCOCCCC		inactive	inactive	inactive	inactive	inactive	inactive	inactive	inactive	inactive	8.79 µM (active)									
CCOP(=S)(OCC)SCS(=O)(=O)CC	inactive	inactive	inactive	inactive	inactive	inactive	inactive	inactive	inactive	inactive										
c1ccc(OP(Oc2ccccc2)Oc2ccccc2)cc1	inactive	inactive	inactive	inactive	inactive	inactive	inactive	inactive	inactive	inactive										
COC(=O)C(F)(F)C(F)(F)OC(F)(C(F)(F)F)C(F)(F)OC(F)=C(F)F (stereo not given)	inactive	inactive	inactive	inactive	inactive	inactive	inactive	inactive	inactive	inactive										
Cc1ccc(N)cc1N	inactive	inactive	inactive	inactive	inactive	inactive	inactive	inactive	inactive	inactive										
OCC(F)(F)OC(F)(F)C(F)(F)OC(F)(F)C(F)(F)OC(F)(F)F	inactive	inactive	inactive	inactive	inactive	inactive	inactive		inactive	inactive		48.6 µM (active)	17.5 µM (active)	47.3 µM (active)	18.7 µM (active) and 28.5 µM (active)	30 µM (active)	35 µM (active)			
O=C(O)C(F)(OC(F)(F)C(F)(F)C(F)(F)F)C(F)(F)F (stereo not given)	inactive	inactive	inactive	inactive	inactive	inactive	inactive	inactive	inactive	inactive			0.218 µM (active)		5.17 µM (active)					
ClC1=C(Cl)C2(Cl)C3C(Cl)C(Cl)CC3C1(Cl)C2(Cl)Cl (stereo not given)	inactive	inactive	inactive		inactive	inactive	inactive		inactive			20 µM (active)			31.1 µM (active)		20 µM (active)			
OCC(F)(F)OC(F)(F)C(F)(F)OC(F)(F)C(F)(F)OC(F)(F)CO	inactive	inactive	inactive	inactive	inactive	inactive	inactive	inactive	inactive	inactive					47.2 µM (active)					
ClC(Cl)=C(c1ccc(Cl)cc1)c1ccccc1Cl	inactive	inactive	inactive						inactive	inactive		26.1 µM (active)	16.7 µM (active)	20 µM (active)	30 µM (active)			23.5 µM (active)		
CCOP(=S)(S)OCC	inactive	inactive	inactive	inactive	inactive	inactive	inactive	inactive	inactive	inactive										
Nc1ccc(Cl)cc1	inactive	inactive	inactive	inactive	inactive	inactive	inactive	inactive	inactive	inactive										
CSC(C)(C)C=NO	inactive	inactive	inactive	inactive	inactive	inactive	inactive	inactive	inactive	inactive										
CCCCc1ccccc1	inactive	inactive	inactive	inactive	inactive	inactive	inactive	inactive	inactive	inactive										
COCCOCCO	inactive	inactive	inactive	inactive	inactive	inactive	inactive	inactive	inactive	inactive										
CCCCCCCc1ccc(O)cc1	inactive						inactive					35.3 µM (active)	35.5 µM (active)		37 µM (active)	35.3 µM (active)	34.4 µM (active)	31.2 µM (active)	32.2 µM (active)	23 µM (active)
Cc1ccc(O)cc1C	inactive	inactive	inactive	inactive	inactive	inactive		inactive	inactive	inactive				0.658 µM (active)						
CC(C)Nc1ccc(Nc2ccccc2)cc1		inactive									33.4 µM (active)	20 µM (active)	20 µM (active)	32.9 µM (active)	20 µM (active)	28.2 µM (active)	32.8 µM (active)	31.8 µM (active)		34.1 µM (active)
c1ccc2c(c1)sc1ccccc12	inactive	inactive	inactive	inactive	inactive	inactive	inactive	inactive	inactive	inactive										
CCCCN(CCCC)N=O	inactive	inactive	inactive	inactive	inactive	inactive	inactive	inactive	inactive	inactive										
O=C(O)C(F)(F)OC(F)(F)C(F)(F)OC(F)(F)F	inactive	inactive	inactive	inactive	inactive	inactive	inactive	inactive	inactive	inactive				1.03 µM (active)		1.17 µM (active)				
CCOC(=O)c1ccccc1C(=O)OCC	inactive	inactive	inactive	inactive	inactive	inactive	inactive	inactive	inactive	inactive										
CC(Cc1ccc(OCC(=O)O)cc1)NCC(O)c1csc(C(F)(F)F)n1 (stereo not given)	inactive	inactive	inactive	inactive	inactive	inactive	inactive	inactive	inactive	inactive										
NC(=O)C(F)(F)C(F)(F)F	inactive	inactive	inactive	inactive	inactive	inactive	inactive	inactive	inactive	inactive										
C=CC(=O)OCC(F)(F)C(F)F	inactive	inactive	inactive			inactive	inactive			inactive	22.9 µM (active)	36.3 µM (active) and 38.8 µM (active)	30 µM (active) and 18.2 µM (active)		30 µM (active)	30 µM (active) and 16.9 µM (active)	30 µM (active)		14.9 µM (active)	
COP(=O)(CCC(=O)NCO)OC	inactive	inactive	inactive	inactive	inactive	inactive	inactive	inactive	inactive	inactive	1.56 µM (active)	0.3 µM (active)								

Structure (SMILES)	outcome [1]	outcome [2]	outcome [3]	outcome [4]	outcome [5]	outcome [6]	outcome [7]	outcome [8]	outcome [9]	outcome [10]	AC50 [1]	AC50 [4]	AC50 [5]	AC50 [7]	AC50 [8]	AC50 [9]	AC50 [10]	AC50 [6]	AC50 [2]	AC50 [3]
CC(C)(C)OOC(C)(C)C	inactive	inactive	inactive	inactive	inactive	inactive	inactive	inactive	inactive	inactive										
O=C(O)C(F)(F)C(F)(F)C(=O)O	inactive	inactive	inactive	inactive	inactive	inactive	inactive	inactive	inactive	inactive										
[N-]=[N+]=[N-]	inactive	inactive	inactive	inactive	inactive	inactive	inactive	inactive	inactive	inactive										
O=[N+]([O-])c1ccc(Cl)c(Cl)c1	inactive	inactive	inactive	inactive	inactive	inactive	inactive	inactive	inactive	inactive										
Cc1ccc([N+](=O)[O-])cc1C	inactive	inactive	inactive	inactive	inactive	inactive	inactive	inactive	inactive	inactive										
c1nc[nH]n1	inactive	inactive	inactive	inactive	inactive	inactive	inactive	inactive	inactive	inactive										
CCCCN(CCCC)SN(C)C(=O)Oc1cccc2c1OC(C)(C)C2	inactive	inactive	inactive				inactive		inactive			29.1 µM (active)	11.4 µM (active)		27.1 µM (active)		31.3 µM (active)	36.6 µM (active)		
CC(O)C(F)(F)C(F)(F)F (stereo not given)	inactive	inactive	inactive	inactive	inactive	inactive	inactive	inactive	inactive	inactive										
Nc1ccc([N+](=O)[O-])cc1Cl	inactive	inactive	inactive	inactive	inactive	inactive	inactive	inactive	inactive	inactive										
O=[N+]([O-])c1ccccc1	inactive	inactive	inactive	inactive	inactive	inactive	inactive	inactive	inactive	inactive										
Nc1cc2c3c(c1)C(c1ccccc1)=N[C@@H](NC(=O)c1cccnc1)C(=O)N3CC2	inactive	inactive	inactive	inactive	inactive	inactive	inactive	inactive	inactive	inactive										
O=C(O)C1C(C(=O)O)C2(Cl)C(Cl)=C(Cl)C1(Cl)C2(Cl)Cl (stereo not given)	inactive	inactive	inactive	inactive	inactive	inactive	inactive	inactive	inactive	inactive										
CC(C)(C)c1ccccc1OP(=O)(Oc1ccccc1)Oc1ccccc1	inactive	inactive	inactive	inactive	inactive		inactive		inactive	inactive					20 µM (active)			4.61 µM (active)		
O=S1(=O)OCC2C(CO1)C1(Cl)C(Cl)=C(Cl)C2(Cl)C1(Cl)Cl (stereo not given)	inactive	inactive	inactive			inactive	inactive		inactive			32.7 µM (active)	7.85 µM (active)		20 µM (active)		23.2 µM (active)			
FC(F)(F)C(F)(C(F)(F)F)C(F)(F)C(F)(F)CC1CO1 (stereo not given)	inactive	inactive	inactive	inactive	inactive	inactive	inactive	inactive	inactive	inactive										
ClC(Cl)(Cl)c1ccccc1	inactive	inactive	inactive	inactive	inactive	inactive	inactive	inactive	inactive	inactive										
CCN(CC)c1ccccc1	inactive	inactive	inactive	inactive	inactive	inactive	inactive	inactive	inactive	inactive										
CCOP(=S)(OCC)SCSCC	inactive	inactive	inactive	inactive	inactive	inactive	inactive	inactive	inactive	inactive										
CC(C)(C)c1ccc(O)cc1	inactive	inactive	inactive	inactive	inactive	inactive	inactive	inactive	inactive	inactive										
O=c1ssc(Cl)c1Cl			inactive			inactive					4.33 µM (active)	3.54 µM (active)	5.46 µM (active)	5.7 µM (active)	1.69 µM (active)	24.4 µM (active)	1.4 µM (active)		7.68 µM (active)	
COP(=O)(O)OC	inactive	inactive	inactive	inactive	inactive	inactive	inactive	inactive	inactive	inactive										
CCOP(=S)(Oc1ccc([N+](=O)[O-])cc1)c1ccccc1 (stereo not given)	inactive		inactive		inactive		inactive		inactive	inactive		14.2 µM (active)			20 µM (active)			20 µM (active)	2.17 µM (active)	
CN(C)C(=O)Cl	inactive	inactive	inactive	inactive	inactive	inactive	inactive	inactive	inactive	inactive										
CCC1(c2ccccc2)C(=O)N=C(O)NC1=O (stereo not given)	inactive	inactive	inactive	inactive	inactive	inactive	inactive	inactive	inactive	inactive										
CCOP(=S)(OCC)SCSc1ccc(Cl)cc1	inactive	inactive	inactive	inactive	inactive	inactive		inactive	inactive	inactive				0.272 µM (active)						
CCOP(=S)(OCC)SCn1nnc2ccccc2c1=O	inactive	inactive	inactive	inactive	inactive		inactive		inactive	inactive					20 µM (active)			32.3 µM (active)		
CCOc1ccc(C(C)(C)COCc2cccc(Oc3ccccc3)c2)cc1	inactive		inactive	inactive	inactive	inactive	inactive	inactive	inactive	inactive									0.668 µM (active)	
